According to the supplement of paper PMC6555819:

Columns and labels:
Assay in all cases: PBM binding z-score (relative to random genomic background probes); higher = stronger binding; sequences stand for … in GC…GCGATTGACAGCGTAGAATGAAGG
[1] = tested on: RARb homodimer (NR concentration 270 nM)
Method in brief: (§1)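 Binding z-scores take random background probes as their reference. They come from custom Agilent 4×180K protein-binding microarrays incubated 1 h with ligand-free nuclear receptor dimers, with antibodies against each partner (one per run) detecting binding. Scanned fluorescence was regression-normalized.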

[2] = tested on: RARg:RXRa (NR concentration 270 nM, RXRa partner concentration 90 nM)
Method in brief: as §1

[3] = tested on: RARg homodimer (NR concentration 270 nM)
Method in brief: as §1

[4] = tested on: RXRa DBDmut IVT, anti-RXR (DBD mutation: RXRa K156A/R161A, NR concentration 90 nM)
Method in brief: as §1

[5] = tested on: RXRa homodimer (NR concentration 180 nM)
Method in brief: as §1

[6] = tested on: THRa:RXRa (NR concentration 90 nM, RXRa partner concentration 90 nM)
Method in brief: as §1

[7] = tested on: THRa homodimer (NR concentration 90 nM)
Method in brief: as §1

[8] = tested on: VDR homodimer (NR concentration 270 nM)
Method in brief: as §1

Sequence	PBM binding z-score [1]	PBM binding z-score [2]	PBM binding z-score [3]	PBM binding z-score [4]	PBM binding z-score [5]	PBM binding z-score [6]	PBM binding z-score [7]	PBM binding z-score [8]
AATACAGGGTCACTAGGCCAGGGTAGGTACGAAT	3.44	4.88	4.64	2.33	5.25	3.41	1.34	2.71
GCTTGTAGATCAACGTTAAGAAAGACTAAGCTAA	-0.408	-0.256	-0.209	0.0501	-0.405	-0.214	-0.701	-0.764
CCTTACGGGTCAAGGTTATAGCACGGGTGGTACG	3.41	5	5.02	0.875	5.55	3.02	0.771	1.46
TTACCGAGGTGAAGGTCGTTGATCCCTCTGTAGA	1.72	1.58	1.02	-0.12	2	2.66	1.16	0.99
GCTGCTAGGTCAACTGATGGTCCGCTAAAGCTCG	3.41	4.2	5.3	1.53	2.8	2.73	1.26	0.106
CCAGACAGGTGAAAGGTAGCTCAGTCTGGTACGC	0.293	0.352	0.242	-0.0776	1.07	0.0213	-0.421	0.118
TAGCCTAGGTAATGCGGGCCAGTATAGTGTCGGC	-0.521	-0.6	-0.559	-1.3	-0.499	-0.418	-0.74	-0.784
CCGAGTGGGGCAAAGGTTACCATACTCAGTACGA	2.45	3.55	1.75	0.25	3.67	1.86	-0.359	0.16
CGAACAAGGTCAAGGACAGTGAATCTCCGCACGC	4.07	6.08	6.35	3.61	6.26	4.03	2.93	2.3
CAAACTAGGTCGAAGGTCAAAGTCGAGCCAACCA	3.79	5.7	4.29	1.85	6.86	3.5	0.693	1.71
TCTCGGAGGACACGAAGGTCAGTGCTTTCCAGAG	3.9	2.87	3.49	0.969	1.47	2.73	1.06	1.39
CAAACTGGGTCAAGAGGTCAAAGTCCGCTTCCCG	5.73	7.97	7.04	2.51	8.44	4.14	2.13	4.76
CCTCGGAGCACAACAGGAGGTCAGAGCTGCCAGA	2.86	1.9	1.65	-0.138	1.74	1.91	0.301	0.485
GGAACGAAGGCATTCGAGTTGATAGCATGGCGAT	-0.976	-0.479	-0.164	-0.552	-0.562	0.655	-1.68	-0.0499
AGTCAAAGTTCACTAGTTAACGTAAGATTCAGCT	3.6	4.87	5.57	4.26	3.7	1.45	-0.514	4.04
GGAACGAGGGCAAGTTGATAGCGGAGTTTGATGG	1.43	1.28	1.74	2.31	0.823	1.13	0.118	1.73
TCGAGTAGGTTACCAATGGGGTATTCAGCTTTCT	0.128	0.0634	0.354	0.563	0.443	0.253	-0.473	-0.39
TCAGACAGGTGAAGGTAACTCATGTACGCAGTCG	0.741	0.76	0.656	1.32	1.02	0.677	0.193	0.0395
CGTCAAAGTTCAAGGTAACGTGACAGAAAGCAGC	3.72	5.21	5.97	4.54	4.26	2.99	1.08	3.04
TCTCGGAGGACACGAAGGTCAGACCTTTCCAGAG	3.98	3.27	3.81	1.03	1.94	3.08	1.21	1.44
TCTATTAGTTGATGGGCAACCGACGAGTCCGTTT	-0.181	-0.125	-0.0889	1.49	0.101	-0.425	0.00181	0.831
ACTAGCAGGCCAAGTTTGGATCACTCAAACAAAG	-0.0539	-0.0446	0.341	-0.14	-0.454	-0.0937	-0.67	-0.0821
CTACGAAGGTGAACAAGGTCGTTGATTACTATTC	2.4	2.2	1.98	1.51	2.21	2.91	1.08	2.46
GCTCGGAGGACGAGGTCAGAGCTTTGTCCGTAGA	2.89	3.06	2.84	0.606	3.19	3.09	1.51	1.26
CAAACTAGGTCAAGAGGTTAAAGTCCGCTTCCCG	4.23	6.18	5.49	1.61	5.2	3.36	1.36	1.86
TCTAGTTGGTCACGGACGTCACACACGACGGGTA	1.04	1.2	1.55	0.677	0.866	0.233	-0.0119	0.188
ATATGTAGATTACATCCGGGTCATTCAGGCTATG	2.23	1.66	1.21	1.02	2.2	3.14	2.27	2.43
TCAGACAGTTGAAGGTAACTCAGGTACGCAGTCG	-0.0141	0.206	0.167	1.29	0.943	1.17	0.195	0.508
CCTACTGGGCCAAAAAGCTCATTGATGCCGATAA	-0.842	-0.596	-0.419	-0.369	-0.638	-0.815	-0.619	-0.487
